Data on 9 compounds can be found in PubChem BioAssay (NCI).

Experiment in all cases: NCI-60 one-dose screen, 48 h (100 = growth as untreated, 0 = no growth, -100 = all killed)
Experiment [1] has as its system SNB-75 CNS. The settings on record: 10 µM.
Experiment [2] deals with SNB-19 CNS. The settings on record: 10 µM unless noted.
Experiment [3] has as its system PC-3 prostate. The conditions noted are these: 10 µM unless noted.
For experiment [4], the system named is SK-MEL-5 melanoma. The settings on record: 10 µM unless noted.
Experiment [5] has as its system UACC-62 melanoma. The conditions noted are these: 10 µM unless noted.
In experiment [6] the test system is LOX IMVI melanoma. The conditions noted are these: 10 µM unless noted.
For experiment [7], the system named is SK-MEL-28 melanoma. The conditions noted are these: 10 µM unless noted.
Experiment [8] relates to SK-MEL-2 melanoma. The settings on record: 10 µM unless noted.
The test system of experiment [9] is EKVX NSCLC. The conditions noted are these: 10 µM unless noted.
The test system of experiment [10] is SN12C renal. The settings on record: 10 µM unless noted.
Experiment [11] has as its system UO-31 renal. The conditions noted are these: 10 µM unless noted.
In experiment [12] the test system is TK-10 renal. The settings on record: 10 µM unless noted.
Experiment [13] deals with ACHN renal. The settings on record: 10 µM unless noted.
Experiment [14] concerns CAKI-1 renal. The settings on record: 10 µM unless noted.
Experiment [15] has as its system A498 renal. The conditions noted are these: 10 µM unless noted.
The test system of experiment [16] is CCRF-CEM leukemia. The conditions noted are these: 10 µM unless noted.
Experiment [17] has as its system U251 CNS. The settings on record: 10 µM unless noted.
Experiment [18] deals with HT29 colon. The settings on record: 10 µM unless noted.
In experiment [19] the test system is MOLT-4 leukemia. The conditions noted are these: 10 µM unless noted.

This is part of a sample that, as a whole, favours compounds with a hit. Of some 83,000 tested, about 20% had one in any assay.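 Results are percent growth after 48 hours of single-concentration exposure. 100 means growth as in untreated cells, lower positive values show inhibition; negative values down to -100 show cell death.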 A number with no mark means an inactive call. Active and inactive are the calls of the source. How the source made its calls: active means growth percent below 10; inactive means the rest.

On to `C[n+]1c(/C=C/c2c(O)ccc3ccccc23)ccc2ccccc21`, for which the growth is 49.9% in experiment [1]; 41.7% in [2]; 25.4% in [3]; 36% in [4]; 44.6% in [5]; -65.1% (active) in experiment [6]. The growth in experiment [7] is 66.6%; in experiment [8], 29.4%; in [9], 44.8%; in experiment [10], 32.4%; in experiment [11], 22.2%; in experiment [12] it was 49.1%. Also, the growth in experiment [13] was 31.6%; in [14] it was 35.1%; in [15], 52.9%; in experiment [16] it was 10.2%.

On to `CCCCC(CC)OC(=O)C(Br)CC` (centres undefined), for which the growth in [2] is 110%; in [17], 97.2%; in experiment [3], 102%; in [4], 102%; in [5] it was 106%; in experiment [6], 94.1%. In addition, the growth in [7] is 103%; in experiment [8], 100%; in experiment [9] it was 105%; in [10], 115%; in experiment [11], 93.6%; in experiment [12], 103%. Besides, the growth in [13] was 109%; in experiment [14] it was 99%; in experiment [15], 97.4%; in experiment [16] it was 109%.

On to `c1ccc(-c2cn(-c3ccccc3)c(-c3ccccc3)n2)cc1`, for which the growth was 70.5% in experiment [18]; 85.6% in [2]; 56.4% in experiment [17]; 59.5% in experiment [3]; 108% in experiment [4]; 76.9% in [5]. For the same compound, the growth was 69.3% in experiment [6]; 98.9% in [7]; 81.7% in experiment [8]; 89.1% in [9]; 97.7% in experiment [10]; 41.4% in experiment [11]. For the same compound, the growth in experiment [12] was 81.8%; in experiment [13], 91.1%; in experiment [14], 98.4%; in experiment [15], 94.5%; in experiment [16], -25.8% (active); in experiment [19], -13.3% (active).

For the compound `C=C1CCC2C(C)(CO)C(O)CCC2(C)C1CC(NCc1ccccc1)C1=CCOC1=O` (centres undefined), the growth in [18] is 99.6%; in experiment [2], 101%; in experiment [17] it was 96.2%; in experiment [3], 101%; in experiment [4] it was 113%; in experiment [5], 94.5%. Also, the growth was 97.5% in experiment [6]; 101% in [7]; 101% in experiment [8]; 100% in [9]; 93.1% in [10]; 87.9% in experiment [11]. The growth in experiment [12] was 103%; in experiment [13] it was 100%; in [14] it was 90.3%; in experiment [15], 106%; in [16], 105%; in experiment [19], 108%.

In the case of `CCOC(=O)CC(=O)OC`, the growth was 96.3% in experiment [2]; 101% in experiment [17]; 95.3% in [3]; 100% in [4]; 104% in [5]; 100% in experiment [6]. Besides, the growth in [7] was 104%; in experiment [8] it was 107%; in experiment [9] it was 99.1%; in experiment [10] it was 108%; in experiment [11], 90.4%; in experiment [12], 106%. The growth in experiment [13] is 107%; in [14], 91.2%; in experiment [15] it was 92.2%; in [16] it was 97.5%; in experiment [19], 83.3%.

Consider `Cc1cc(N/N=C/c2nc(-c3ccc(Br)cc3)oc2C)c2cc(Br)ccc2n1`, for which the growth in experiment [18] was -16.1% (active); in [2] it was 41.7%; in experiment [17], -9.51% (active); in experiment [3] it was 77.2%; in experiment [4], 92.9%; in [5], 73.9%. Further, the growth was -37.6% (active) in experiment [6]; 24.7% in experiment [7]; 99% in experiment [8]; 90.9% in experiment [9]; 26.8% in experiment [10]; 58.7% in [11]. Besides, the growth is 82% in [12]; 64.9% in experiment [13]; 88.3% in experiment [14]; 85.7% in experiment [15]; -4.62% (active) in experiment [16]; 7.29% (active) in [19].

On to `COc1ccc(-c2nc3sccn3c2/C=C/C(=O)c2cc(F)cc(F)c2)cc1`, for which the growth was 65.2% in [18]; 67.8% in experiment [2]; 45.4% in experiment [17]; 62.3% in [3]; 80.9% in experiment [4]; 54.4% in experiment [5]. The growth in experiment [6] was 50.1%; in experiment [7], 93%; in experiment [8], 74.7%; in [9], 88%; in experiment [10], 92.1%; in experiment [11], 60.5%. In addition, the growth in experiment [12] is 164%; in [13], 65.4%; in [14], 57.1%; in experiment [15], 57.6%; in experiment [16] it was 19.4%; in experiment [19], 5.45% (active).

For the compound `Cc1ccc(S(=O)(=O)c2nc(-c3ccccc3)oc2S(C)(=O)=O)cc1`, the growth in experiment [18] is -6.17% (active); in [2], 60.9%; in [17] it was 60.7%; in experiment [3], 84%; in [4], 88.8%; in experiment [5] it was 75.7%. For the same compound, the growth in experiment [6] is -32.7% (active); in experiment [7], 62.6%; in [8] it was 67.5%; in experiment [9], 74.1%; in experiment [10], 0.543% (active); in experiment [11] it was 2.62% (active). Besides, the growth is -72.8% (active) in experiment [12]; -99.7% (active) in experiment [13]; -98.9% (active) in [14]; 85.2% in [15]; -16.3% (active) in experiment [19].

Turning to `CC(C)CC1NC(C)(C)CO1` (centres undefined), the growth was 97.5% in [18]; 109% in experiment [17]; 94.4% in experiment [3]; 104% in experiment [4]; 106% in experiment [5]; 97.2% in experiment [6]. The growth in [7] is 111%; in [8] it was 113%; in experiment [9], 123%; in experiment [10], 112%; in [11], 90.2%; in experiment [12], 96.4%. Also, the growth was 113% in experiment [13], 92.5% in experiment [14], 102% in experiment [16] and 124% in experiment [19].
